# Records with an inconclusive call do not appear. Calls of active or inactive are those of the source. Rule for the calls, unless noted: active = hit-call score of the fitted dose curve at least 0.9, where 1 is the maximum; inconclusive = response in the unintended direction; inactive = score below 0.9.
# Assays:
# [1] = IUF_NPC1_cytotoxicity_72hr: Cytotoxicity Assessment at 72 hours in the Leibniz Research Institute for Environmental Medicine (IUF) Neural Progenitor Cell Proliferation Assay (NPC1) (AID 2284332);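 note: rising LDH signal means more cytotoxicity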
# Procedure, shortened: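 Spheres of primary human neural progenitors are plated one per well on day 0 in growth-factor medium and dosed at once. After three days at 37C, supernatant LDH is measured fluorimetrically via resazurin reduction.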
# [2] = CCTE_Mundy_HCI_iCellGluta_NOG_NeuronCount: CCTE's Neurite Outgrowth Assay in iCellGluta cells for Neuron Count, Mundy Lab (AID 2284340);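 note: cells fixed about 48 h after compound addition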
# Procedure, shortened: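 Neuron count read by automated high-content imaging of Hoechst 33342 and betaIII-tubulin/Alexa Fluor-488 labelling in human iPSC glutamatergic neurons. Activity fitted relative to DMSO.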
# [3] = TAMU_PeakParms_SingleDonor1434_Asystole: Texas A&M University (TAMU) 1.5-hr Human Induced Pluripotent Stem Cell (iPSC)-derived Cardiomyocytes Calcium (Ca+2) Flux Assay for Cardiotoxicity: Asystole (quiescence of beating) (AID 2284328)
# Procedure, shortened: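 Donor 1434 iPSC-cardiomyocytes exposed 90 min at 37C, 5% CO2, to 0.2, 1, 10 and 100 uM in 0.5% DMSO. Ca2+ dye fluorescence gave average peak frequency; POD is EC95, a 95% beat-rate drop versus controls.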
# [4] = test system: Brachyury (BRA) Protein Expression, Deisenroth Lab, TBXT (gene 6862); assay: CCTE_Deisenroth_DEVTOX-GLR_legacy_Bra: (Legacy) CCTE's DevTox GLR-Endo Assay Evaluation of Brachyury (BRA) Protein Expression, Deisenroth Lab (AID 2284329; active = hit-call score of the fitted dose curve at least 0.9, where 1 is the maximum; inactive = score below 0.9)
# Procedure, shortened: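 RUES2-GLR human pluripotent cells are differentiated for 48 h and receive two chemical exposures 24 h apart, at 10 concentrations from 1 nM to 200 uM. Cells are fixed, nuclei stained and imaged. Bra+ cells are those with mean Bra intensity over 5x BMAD above the pluripotent control median, expressed as a percentage of cell count, after subtracting the 0.2% DMSO control median.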
# [5] = CCTE_Deisenroth_DEVTOX-GLR_legacy_CellCount: (Legacy) Viability Assessment in CCTE's DevTox GLR-Endo Assay, Deisenroth Lab (AID 2284331; active = hit-call score of the fitted dose curve at least 0.9, where 1 is the maximum; inactive = score below 0.9); conditions: actives raise or lower the signal
# Procedure: CCTE_Deisenroth_DEVTOX-GLR_legacy assay is a cell-based, multiplex-readout assay that uses RUES2-GLR, a human pluripotent cell line, with measurements taken at 48 hours after chemical dosing in a 384-well microplateCCTE_Deisenroth_DEVTOX-GLR_legacy_CellCount is one of 4 assay components calculated from the CCTE_Deisenroth_DEVTOX-GLR_legacy assay that measures an increase in cell count. It is designed to make measurements of nuclei count, a form of cell viability, as detected with optical fluorescence microscopy by Perkin Elmer Harmony nuclei detection algorithm. The assay endpoints were analyzed with bidirectional fitting relative to 0.2% DMSO control in the DEVTOX-GLR assay.Data from the assay component CCTE_Deisenroth_DEVTOX-GLR_legacy_CellCount was analyzed into 1 assay endpoint. This assay endpoint, CCTE_Deisenroth_DEVTOX-GLR_legacy_CellCount, was analyzed with bidirectional fitting relative to DMSO as the negative control and baseline activity. Using nuclei counting, gain or loss-of-signal activity can be used to understand changes in cell viability. Furthermore, this assay endpoint can be referred to as a primary readout, because this assay has produced multiple assay endpoints where this one serves as a measure of cytotoxicity. To generalize the intended target to other relatable targets, this assay endpoint is annotated to the cell cycle intended target family, where the subfamily is cytotoxicity.
# All assay protocols are aligned to the DevTox GLR-Endo assay workflow. Cells are seeded into 384-well microplates for 24 hours prior to initiating differentiation in defined media for a total duration of 48 hours. A total of two chemical exposures are administered in 24-hour intervals during the 48-hour differentiation period. At the assay termination point, cells are fixed and stained with a fluorescent dye demarcating the nucleus. […] Cell identification and mean biomarker fluorescence intensities are calculated with image analysis software to determine the total cell counts for viability assessment and the biomarker expression frequency for each lineage-dependent assay. […]
# [6] = VALA_MIGHUV1_ScratchOnly_CellCount: Viability Assessment in the VALA Sciences human Umbilical Vein Endothelial Cell Migration (MIGHUV) Assay, Scratch Wound Inhibited Recovery (AID 2284327)
# Procedure: VALA_MIGHUV1_ScratchOnly is a cell-based, multiplexed assay that uses umbilical vein-derived endothelial cells (HUVEC). Measurements were taken 24 hours after chemical dosing in a 96-well plate.VALA_MIGHUV1_ScratchOnly_CellCount is the one of two assay components measured from the VALA_MIGHUV1_ScratchOnly assay. It is designed to make measurements of viability, a form of viability reporter, as detected with fluorescence intensity signals by HCS Fluorescent Imaging technology. Data from the assay component VALA_MIGHUV1_ScratchOnly_CellCount was analyzed at the endpoint, VALA_MIGHUV1_ScratchOnly_CellCount, in the positive analysis fitting direction relative to DMSO as the negative control and baseline of activity. Using a type of viability reporter, loss-of-signal activity can be used to understand viability. To generalize the intended target to other relatable targets, this assay endpoint is annotated to the cell cycle intended target family, where the subfamily is cell count.
# Cells were seeded on 384-well microplates (day-0) at a density of 9000 cells per well for detection of wound area recovery or 4000 cells per well for detection of beta-catenin (CTNB) immunoreactivity and incubated in Endothelial Cell Growth Medium (CAI, San Diego; catalog 211-500). After 24 hours of culture, the HUVEC plates were scratched using a custom scratch head with the Bravo liquid handling system. […]
# [7] = VALA_MIGHUV1_ScratchOnly_WoundArea: VALA Sciences human Umbilical Vein Endothelial Cell Migration (MIGHUV) Assay, Area of Scratch Wound Inhibited Recovery (AID 2284336)
# Procedure: VALA_MIGHUV1_ScratchOnly is a cell-based, multiplexed assay that uses umbilical vein-derived endothelial cells (HUVEC). Measurements were taken 24 hours after chemical dosing in a 96-well plate.VALA_MIGHUV1_ScratchOnly_WoundArea is the one of two assay components measured from the VALA_MIGHUV1_ScratchOnly assay. It is designed to make measurements of endothelial migration, a form of morphology reporter, as detected with fluorescence intensity signals by HCS Fluorescent Imaging technology. Data from the assay component VALA_MIGHUV1_ScratchOnly_WoundArea was analyzed at the endpoint, VALA_MIGHUV1_ScratchOnly_WoundArea, in the positive analysis fitting direction relative to DMSO as the negative control and baseline of activity. Using a type of morphology reporter, gain-of-signal activity can be used to understand developmental effects. To generalize the intended target to other relatable targets, this assay endpoint is annotated to the neurodevelopment intended target family, where the subfamily is migration.
# Cells were seeded on 384-well microplates (day-0) at a density of 9000 cells per well for detection of wound area recovery or 4000 cells per well for detection of beta-catenin (CTNB) immunoreactivity and incubated in Endothelial Cell Growth Medium (CAI, San Diego; catalog 211-500). After 24 hours of culture, the HUVEC plates were scratched using a custom scratch head with the Bravo liquid handling system. This created a 'wound' area without cells in each well. Test chemical was added within 30 min, each tested in 3-replicates across a 6-point concentration response (0.1 % DMSO vehicle control). 'ScratchOnly' Plates were incubated for a 24 h 'wound recovery' period and then fixed with 4% paraformaldehyde. Hoechst dye was used to visualize cell nuclei in the wound area, and CTNB immunofluorescence for visualizing CTNB-positive nuclei (beta-Catenin (L54E2) Mouse mAb (IF Preferred) 2677; Cell Signaling Technology, Danvers, MA). Each HUVEC plate included neutral vehicle control (0.1 % DMSO) treated wells and Cytochalasin D (actin cytoskeletal disrupter) or BIO-acetoxime (synthetic GSK3 inhibitor) as positive reference controls for endothelial migration and nuclear translocation of CTNB, respectively.
# [8] = VALA_TUBIPS_Agonist_CellCount: Viability Assessment in the VALA Sciences human iPS-derived Endothelial Tubule Formation (TUBIPS) Agonism Assay (AID 2284338)
# Procedure: VALA_TUBIPS_Agonist is a cell-based, multiplexed assay that uses human iPS-derived endothelial cells (iPSC). Measurements were taken 72 hours after chemical dosing in a 96-well plate.VALA_TUBIPS_Agonist_CellCount is the one of two assay components measured from the VALA_TUBIPS_Agonist assay. It is designed to make measurements of viability, a form of viability reporter, as detected with fluorescence intensity signals by HCS Fluorescent Imaging technology. Data from the assay component VALA_TUBIPS_Agonist_CellCount was analyzed at the endpoint, VALA_TUBIPS_Agonist_CellCount, in the positive analysis fitting direction relative to DMSO as the negative control and baseline of activity. Using a type of viability reporter, loss-of-signal activity can be used to understand viability. To generalize the intended target to other relatable targets, this assay endpoint is annotated to the cell cycle intended target family, where the subfamily is cell count.
# […]
# [9] = VALA_TUBHUV_Agonist_TubuleLength: VALA Sciences human Umbilical Vein Endothelial Tubule Formation (TUBHUV) Agonism Assay (AID 2284337)
# Procedure, shortened: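 HUVEC co-cultured with fibroblasts (1:3) 3 days in 10 ng/ml VEGF, then 3 days with compound plus VEGF; 0.1 % DMSO neutral control. Fixed, nuclear and CD31 stained; tubule length by fluorescence imaging.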
# [10] = VALA_TUBIPS_Antagonist_CellCount: Viability Assessment in the VALA Sciences human iPS-derived Endothelial Tubule Formation (TUBIPS) Antagonism Assay (AID 2284335)
smiles,measurement,setting,value
CCCN(CCC)C(=O)SCC,outcome,[1],inactive
same,outcome,[2],inactive
CCN(CC)C(=O)c1cccc(C)c1,outcome,[1],inactive
same,outcome,[2],inactive
COCCO,outcome,[3],inactive
Cc1nn(C)c(Oc2ccccc2)c1C=NOCc1ccc(C(=O)OC(C)(C)C)cc1,outcome,[1],inactive
same,AC50,[2],6.47 µM (active)
OB(O)O,outcome,[4],inactive
same,outcome,[5],inactive
S=C(S)NCCNC(=S)S.[Mn+2].[S-]C([S-])=NCCN=C([S-])[S-].[Zn+2],outcome,[6],inactive
same,outcome,[1],inactive
same,outcome,[7],inactive
same,outcome,[8],inactive
same,outcome,[2],inactive
CC1(C)C(C=C(Cl)Cl)C1C(=O)OCc1cccc(Oc2ccccc2)c1 (stereo not drawn),outcome,[3],inactive
N[C@@H](Cc1cc(I)c(Oc2ccc(O)c(I)c2)c(I)c1)C(=O)O,outcome,[7],inactive
same,outcome,[9],inactive
same,outcome,[8],inactive
O=C(O)c1ccccc1,outcome,[3],inactive
same,outcome,[1],inactive
CSC(=O)c1cccc2nnsc12,outcome,[1],inactive
C#CCOC(=O)[C@@H](C)Oc1ccc(Oc2ncc(Cl)cc2F)cc1,outcome,[1],inactive
same,outcome,[2],inactive
c1ccc2[nH]c(-c3cscn3)nc2c1,outcome,[3],inactive
CC(=O)[C@H]1CC[C@H]2[C@@H]3CCC4=CC(=O)CC[C@]4(C)[C@H]3CC[C@]12C,outcome,[3],inactive
CCCCC(CC)COC(=O)c1ccccc1C(=O)O (stereo not drawn),outcome,[4],inactive
same,AC50,[5],112 µM (active)
CC(C)CCCCCCc1ccc(O)cc1,outcome,[7],inactive
same,outcome,[9],inactive
same,outcome,[8],inactive
CC(C)(c1ccc(O)cc1)c1ccc(O)cc1,outcome,[3],inactive
same,AC50,[4],49.5 µM (active)
same,AC50,[5],35.6 µM (active)
same,outcome,[1],inactive
same,outcome,[10],inactive
same,outcome,[7],inactive
same,outcome,[8],inactive
S=C([S-])NCCNC(=S)[S-].[Mn+2],outcome,[1],inactive

# From PubChem BioAssay (EPA / NIEHS)
